We go through 19 molecules from ChEMBL document CHEMBL3988442, “University of Dundee, Small-Polar-MMV Screening Library” (2021).

The structures appear in SMILES notation.

In the assay the target is AMP-activated protein kinase, AMPK (Homo sapiens) (UniProt P54646+O43741+P54619+Q9UGJ0+Q9Y478+Q13131+Q9UGI9). In words: AMP-dependent Kinase enzyme assay. An in vitro enzyme assay that detects ADP turnover that is directly proportional to AMPK activity. This uses naive AMPK that is activated during the assay with MK-8722. The class given is functional. On the set-up: scale not given: direction of the effect not stated beside the values. As to conditions: 30 µM.
Take `O=C(CN1CCCC(c2ccn[nH]2)C1)N1CCCc2ccccc21` (centres undefined): the Percent Effect is -2.2%.

On to `CN1CSC[C@H]1C(=O)N1CCC(Cc2ccccc2F)CC1`, for which the Percent Effect was 0.306%.

For `COc1ccc(Cn2c(CCc3c(C)n[nH]c3C)n[nH]c2=O)cc1`, the Percent Effect is -3.53%.

Take `Cc1cc(C(=O)NC2CCN(c3nnc(C)c(C)c3C#N)CC2)no1`: the Percent Effect is -21.4%.

On to `CCC(NCCn1cc(C)cn1)C(=O)Nc1cc(C)on1` (centres undefined), for which the Percent Effect is -6.29%.

In the case of `NC(=O)COc1ccc(CN2CCC(O)(CN3CCCCC3)C2)cc1Cl` (centres undefined), the Percent Effect was determined as 2.63%.

Regarding `CN(C)S(=O)(=O)N1CCCC(c2nccnc2-c2cccc(Cl)c2)C1` (centres undefined), the Percent Effect was 16%.

In the case of `O=C(c1coc(COc2ccccc2F)n1)N1CCCO1`, the Percent Effect was found to be 6.72%.

On to `CN(Cc1nncn1C)C(=O)c1cc(COc2ccccc2F)[nH]n1`, for which the Percent Effect is -9.05%.

As to `COCC(=O)NCc1ccc(-c2ncncc2C(=O)N(C)C)cc1`, the Percent Effect turned out to be 5.99%.

As for `CC(C)(C)C(=O)NCCc1cc(N2CCOCC2)nc(NC2CC2)n1`, the Percent Effect was 17.4%.

On to `Cc1nc2c(c(NC(C)c3nnn[nH]3)n1)Cc1ccccc1OC2` (centres undefined), for which the Percent Effect is -6.31%.

On to `CN(Cc1cc(Br)cn1C)C(=O)c1cccnc1`, for which the Percent Effect was -0.766%.

Consider `Cc1nn(C)c2nc(N3CCCC3c3nccs3)sc12` (centres undefined), for which the Percent Effect is -1.47%.

Turning to `CNC(=O)NC(=O)CN(Cc1ccc(C#N)cc1)Cc1cccc(F)c1`, the Percent Effect was -4.48%.

For `CCNC(=O)CN(CC)C(=O)c1csc(Cc2ccccc2F)n1`, the Percent Effect was 4.98%.

Regarding `COCCCN1CCCC(c2nccn2CC2CCC2)C1` (centres undefined), the Percent Effect amounted to 0.821%.

Consider `Cc1cccc(C(C)C)c1NC(=O)CN(C)C(C)c1nccs1` (centres undefined), for which the Percent Effect was -7.09%.

Turning to `CCN(C)Cc1cccc(CNC(=O)CSCc2ccccn2)c1`, the Percent Effect came out at 4.61%.
